Test results: paper PMC4336329 (PLoS ONE, 2015)
Out of some 310,000 compounds screened, about 14,000 (4.5%) showed an effect of 50% or more. The effect is printed as a negative number. This is one part of a sample in which strong results are shown more often than they occur.

Target: human ether-à-go-go-related gene (hERG) potassium channel (human, UniProt Q12809)
Experiment: primary screen, population patch clamp on CHO cells stably expressing hERG; higher = less effect of the substance
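Also: peak tail current of the secondary pulse compared with the same well before compound.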

Chain of human ether-à-go-go-related gene (hERG) potassium channel (Q12809 whole entry, looked up): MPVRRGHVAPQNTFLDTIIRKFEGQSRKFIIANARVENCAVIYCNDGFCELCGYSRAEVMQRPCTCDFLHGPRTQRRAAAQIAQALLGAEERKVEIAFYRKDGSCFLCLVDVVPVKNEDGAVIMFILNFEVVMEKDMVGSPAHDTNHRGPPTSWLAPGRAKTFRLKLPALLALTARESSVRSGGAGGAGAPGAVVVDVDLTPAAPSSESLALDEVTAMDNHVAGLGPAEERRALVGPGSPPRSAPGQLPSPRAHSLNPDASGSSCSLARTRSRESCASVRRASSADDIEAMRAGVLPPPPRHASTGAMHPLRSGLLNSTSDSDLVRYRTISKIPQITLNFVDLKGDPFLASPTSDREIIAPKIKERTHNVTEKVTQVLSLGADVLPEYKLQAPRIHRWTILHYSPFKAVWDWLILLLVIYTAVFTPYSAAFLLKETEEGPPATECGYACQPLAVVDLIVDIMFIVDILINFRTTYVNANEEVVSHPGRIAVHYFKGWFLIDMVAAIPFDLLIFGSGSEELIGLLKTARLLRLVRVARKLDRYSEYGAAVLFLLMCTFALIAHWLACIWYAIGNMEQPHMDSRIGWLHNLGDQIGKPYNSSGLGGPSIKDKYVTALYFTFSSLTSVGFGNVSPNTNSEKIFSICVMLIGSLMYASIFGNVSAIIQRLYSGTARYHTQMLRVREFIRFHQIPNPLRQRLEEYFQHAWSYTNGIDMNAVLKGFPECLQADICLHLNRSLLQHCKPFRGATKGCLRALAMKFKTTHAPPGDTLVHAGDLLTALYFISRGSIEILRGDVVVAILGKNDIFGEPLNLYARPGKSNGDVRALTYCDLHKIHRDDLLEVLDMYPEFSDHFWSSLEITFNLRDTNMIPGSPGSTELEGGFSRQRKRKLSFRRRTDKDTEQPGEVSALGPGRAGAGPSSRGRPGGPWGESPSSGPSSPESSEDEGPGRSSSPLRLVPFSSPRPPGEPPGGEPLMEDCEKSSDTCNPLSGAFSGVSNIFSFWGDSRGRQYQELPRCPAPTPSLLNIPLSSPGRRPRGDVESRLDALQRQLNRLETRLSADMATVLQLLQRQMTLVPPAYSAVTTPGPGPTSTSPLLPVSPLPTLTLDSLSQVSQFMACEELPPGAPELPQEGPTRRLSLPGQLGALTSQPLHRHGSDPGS

| Structure (SMILES) | hERG current change (%, negative = inhibition) at 10uM [%] |
| --- | --- |
| CCn1c(SCC(=O)Nc2nc(-c3ccccc3)cs2)nnc1-c1ccccc1 | -66.6 |
| CC(C)CC(COCc1ccc([N+](=O)[O-])cc1)N1CCN(C(=O)c2ccc(C(F)(F)F)cc2)CCC1=O (stereo not shown) | -67.1 |
| CC1CCC(NC(=O)C(Cc2ccccc2)n2cccc2)CC1 (stereo not shown) | -14.9 |
| O=C(Nc1ccccc1C(=O)O)c1cc(S(=O)(=O)N2CCOCC2)cs1 | -66.4 |
| CN1CCN(C(=O)c2cc3cc(Cl)ccc3[nH]2)CC1.Cl | -35.7 |
| c1ccc(CCN2CCC(N3CCN(c4ccccc4)CC3)CC2)cc1 | -66.4 |
| CCC(CC)C(=O)N1CCN(c2ccccc2)CC1 | -2.08 |
| COc1ccccc1NC(=S)N(c1ccccc1)C(C)C | 6.18 |
| CCc1ccc(-c2nc(CS(=O)CC(=O)NCc3ccco3)c(C)o2)cc1 (stereo not shown) | 1.94 |
| Cc1ccc(C(c2nnnn2Cc2ccccc2)N2CCN(Cc3ccccc3)CC2)cc1 (stereo not shown) | -79 |
| CCn1c(SCC(=O)N2c3ccccc3CC2C)nnc1-c1ccco1 (stereo not shown) | -17.6 |
| CC1Cc2ccccc2N1C(=O)COC(=O)CNC(=O)c1ccc(Br)o1 (stereo not shown) | -60.2 |
| Cc1ccc2c(=O)cc(C(=O)NCCc3ccc(S(N)(=O)=O)cc3)oc2c1 | 9.13 |
| O=C(Nc1ccc2c(c1)OCO2)Oc1ccccc1 | -7.16 |
| COc1ccc(CN2CCCC(C(=O)c3ccc(Cl)cc3)C2)c(OC)c1 (stereo not shown) | -75.2 |
| Cc1ccc(C(C)C)c(OCC(O)CN2CCc3ccccc3C2)c1.Cl (stereo not shown) | -65 |
| Cc1ccc(Nc2c(-c3ccc(N4CCOCC4)cc3)nc3ncccn23)cc1C | 7.71 |
| Cn1c(=O)cc(OCC(=O)N2CCCc3ccccc32)c2ccccc21 | -3.03 |
| CN(C)CCNC(=O)CCn1nc(-c2ccc(Cl)cc2)ccc1=O | -15.4 |
| CCCCNC(=O)c1ccc(CS(=O)(=O)c2ccc(OC)cc2)o1 | -7 |

| Structure (SMILES) | hERG current change (%, negative = inhibition) at 10uM [%] |
| --- | --- |
| CN(C)CCCn1c(SCC(=O)N2c3ccccc3Sc3ccccc32)nc2ccccc2c1=O | -39.5 |
| Cc1cccc(N2CCN(CC(=O)Nc3ccccc3[N+](=O)[O-])CC2)c1C | -0.256 |
| O=S(=O)(Nc1ccc(O)cc1)c1cccc2cccnc12 | 10.2 |
| CCOc1cc(S(=O)(=O)n2cnc(C)c2)ccc1Cl | -8.24 |
| CC1CN(C(=O)COC(=O)c2c(Cl)cccc2Cl)CC(C)O1 (stereo not shown) | 6.73 |
| COc1cc(C(=O)CSc2nncn2C)cc(OC)c1OC | 6.63 |
| CC(=O)Nc1ccccc1NC(=O)COc1cccc2ccccc12 | 18.9 |
| COc1ccc(NC(=O)/C=C/c2ccccc2[N+](=O)[O-])c(OC)c1 | 4.66 |
| O=C(CSc1nc2c(sc3ccccc32)c(=O)n1CCCN1CCOCC1)NCC1CCCO1 (stereo not shown) | -14.3 |
| COC(=O)c1c(C)n(-c2ccc(C)cc2)c2ccc(O)cc12 | -3.54 |
| COc1ccc(N2CCN(C(=O)CCc3ccc(S(=O)(=O)NC(C)C)cc3)CC2)cc1 | -7.82 |
| N#C/C(=C\c1cccnc1)c1nc2ccccc2[nH]1 | -10.4 |
| Cc1ccc(N2CC(C(=O)N/N=C/c3cccc([N+](=O)[O-])c3)CC2=O)cc1 (stereo not shown) | -22.2 |
| COc1ccc(N(CC(=O)N2CCN(Cc3ccccc3)CC2)S(=O)(=O)c2ccccc2)cc1 | -26.3 |
| CCc1ccc(NC(=O)CN2CCc3ccccc3C2)cc1 | -34.2 |
| COc1ccccc1/C=C/C=N/NC(=O)c1cnccn1 | 13.5 |
| O=C(CSC1CC(=O)N(c2ccc(C(=O)O)cc2)C1=O)Nc1ccc2ccccc2c1 (stereo not shown) | 15.8 |
| CC(C(=O)Nc1ccccc1F)N1CCN(C)CC1.O=C(O)C(=O)O (stereo not shown) | 11.9 |
| CC1(C)NC(C(=O)O)Cc2c1[nH]c1ccccc21 (stereo not shown) | 3.65 |
| O=C(CSc1ccccc1)N1CCCC(N2CCN(c3ccccc3)CC2)C1 (stereo not shown) | -33.7 |

| Structure (SMILES) | hERG current change (%, negative = inhibition) at 10uM [%] |
| --- | --- |
| O=[N+]([O-])c1ccc(C2CN=C(Nc3ccccc3)S2)cc1 (stereo not shown) | -60.2 |
| COc1ccccc1C1=NCc2nnc(C)n2-c2ccc(Cl)cc21 | 3.01 |
| O=C(CSc1ccccc1F)Nc1ccc(N2CCOCC2)cc1 | 3.82 |
| Cc1cccc(OCC(=O)N2CCN(C(=O)CCC3CCCC3)CC2)c1 | -37.3 |
| CSc1ccc(CN(C)CC(=O)NC(=O)NC(C)(C)C)cc1 | -3.83 |
| NNC(=O)c1oc2nc(-c3cccs3)cc(-c3ccco3)c2c1N | -69.8 |
| Nn1c(SCc2ccccc2)nnc1C1CCCCC1 | 7.68 |
| COc1cccc(-c2ccc(NC(=O)C3CCCN(Cc4cnn(C(C)C)c4)C3)cc2)c1 (stereo not shown) | -79.7 |
| OCC(O)/C=N/Nc1nc2ccccc2s1 (stereo not shown) | 14 |
| S=C(c1ccc(Br)cc1)N1CCN(Cc2ccccc2)CC1 | -36.3 |
| COc1cc2c(cc1OC)CN(c1ccc(F)cc1[N+](=O)[O-])CC2 | -27.9 |
| O=C(COC(=O)c1ccccc1F)NC(=O)NC1CCCC1 | 1.24 |
| Cc1ccc(S(=O)(=O)NN=C2CCC(C(C)(C)C)CC2)cc1[N+](=O)[O-] (stereo not shown) | -8.37 |
| Cc1c(Cl)c([N+](=O)[O-])nn1CC(=O)NC(C)C1CC2CCC1C2 (stereo not shown) | -12.9 |
| CCOC(=O)C1(Cc2ccccc2C(F)(F)F)CCN(C(=O)c2cc(C)n(C)n2)CC1 | -22.6 |
| CCn1c(=O)c(C(=O)CN2CCOCC2)c(N)n(Cc2ccccc2)c1=O | -19 |
| Cc1ccc2nc(SCC(=O)Nc3cccc([N+](=O)[O-])c3)[nH]c2c1 | -11.7 |
| O=C(c1ccc([N+](=O)[O-])s1)N1CCN(c2ccccn2)CC1 | -20.4 |
